DT40 TDP1 CPT = growth inhibition of DT40 Tdp1-/-;hTDP1 cells with camptothecin (screen for TDP1 inhibitors); chicken DT40 Tdp1-/-;hTDP1 cells + 20 nM CPT, ATP luminescence, 48 h; Potency, µM (titrated, usually from 46.2 µM), hits mostly inhibitors; hit rate 12% among 420,000; also: nearly all actives have a fitted effect of over 55% in size
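Chicken DT40 Tdp1-/- cells stably complemented with human TDP1 were seeded at 400 cells/well in medium containing 20 nM camptothecin, exposed to pin-transferred compounds, and grown at 37 °C for at least 48 hr. Viability was read as ATP luminescence.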
KB-3-1 tox = kills parental KB-3-1 adenocarcinoma cells | KB-3-1 viability, CellTiter-Glo ATP luminescence, 72 h | Potency, µM (series often up to 46.1 µM), actives largely listed as cytotoxic | hit rate 1.4% among 400,000 | AID 1347075; also: nearly all actives have a fitted effect of over 60% in size
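Cytotoxicity in the drug-sensitive parental line KB-3-1 was scored as loss of CellTiter-Glo luminescence following 72 h incubation with compound. Values come from curve fitting of normalized concentration-response data.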
KB-V1 MDR tox = kills drug-selected multidrug resistant KB-V1 cells; KB-V1 MDR cells viability, CellTiter-Glo, 72 h; Potency, µM (series often up to 46.1 µM), actives largely listed as cytotoxic; hit rate 3.4% among 400,000; also: nearly all actives have a fitted effect of over 60% in size
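In this primary screen, KB-V1 cells overexpressing P-gp are incubated with library compounds (lowest to highest concentration) for 72 h at 37 degrees C before a luminescent ATP viability read.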
HT1080 IDH1KD tx = kills HT-1080 cells with IDH1 knockdown; HT-1080 IDH1 knockdown viability, ATP luminescence, 48 h; Potency, µM (top dose mostly 46.1 µM), most hits filed as cytotoxic; hit rate 2% among 360,000; AID 686971
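CellTiter-Glo luminescence after 48 h compound exposure at 37 degrees C of IDH1-knockdown HT-1080 cells in 5% FBS RPMI. %Activity scaled between DMSO wells and cell-free media wells, with curves fitted and assigned curve classes.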
TDP1 cell noCPT = qHTS for Inhibitors of human tyrosyl-DNA phosphodiesterase 1 (TDP1): qHTS in cells in absence of CPT; DT40 Tdp1-/- hTDP1 cells, no CPT, ATP luminescence, 48 h; Potency, µM (doses to about 46.2 µM), actives largely listed as inhibitors; hit rate 15% among 420,000; also: nearly all actives have a fitted effect of over 55% in size
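Chicken DT40 Tdp1-/- cells complemented with human TDP1, screened without camptothecin (DMSO vehicle only), 400 cells/well. Compounds pin-transferred, cells incubated at 37 °C for at least 48 hr. Growth read as ATP-dependent luminescence (CellTiter-Glo, 30 min at RT).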
HT1080-NT tox = kills 2HG-producing HT-1080-NT fibrosarcoma cells. HT-1080-NT fibrosarcoma viability, CellTiter-Glo ATP luminescence, 48 h. Potency, µM (titrated, usually from 46.1 µM), hits mostly cytotoxic. hit rate 1.6% among 360,000. AID 686970;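 also: NT is the 2HG producing partner of a matched IDH1 knockdown line; nearly all actives have a fitted effect of over 55% in size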
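HT-1080-NT; 750 cells/well; 5% FBS RPMI; 48 h compound, 37 degrees C; CellTiter-Glo luminescence; curve fitting and curve-class assignment.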
Large screens that a line does not name were inactive. Rows were chosen to be rich in hits. Some 19% of all compounds tested hit in one or more screens of this group. Calls follow the shape of the dose curve; as a rule, active = well fitted curve in the direction sought with a large enough effect; inconclusive = small, poorly fitted or top-dose-only effect, or another doubt; inactive = no such curve, though single readings can be large; an effect the other way counts as inactive or inconclusive.

CCOP(=O)(Nc1cccc2oc(=O)c3ccccc3c12)OCC	DT40 TDP1 CPT inconclusive, TDP1 cell noCPT inconclusive
CC[C@]12c3[nH]c4ccccc4c3CCN1C(=O)C(CC(=O)NCC13CC4CC(CC(C4)C1)C3)C[C@@H]2C(=O)N1CCN(C(=O)C2CC2)CC1 (stereo partly drawn)	DT40 TDP1 CPT 5.2µM, TDP1 cell noCPT 5.2µM
Cc1cccc(C(=O)NNC(=O)c2ccc(NS(=O)(=O)c3cccs3)cc2)c1C	none
Cc1cccc[n+]1C1C(c2ccccc2)C(C#N)=C(C(=C=[N-])C#N)NC1(O)C1CC1 (stereo not drawn)	DT40 TDP1 CPT 23.1µM, TDP1 cell noCPT inconclusive
CCOc1ccccc1C(=O)N(CN1CCCC1=O)c1cccc(Cl)c1	DT40 TDP1 CPT 14.6µM, KB-V1 MDR tox 11.6µM, TDP1 cell noCPT 9.2µM
CC1(C)Nc2cccc3c(N=Nc4ccc(N=Nc5ccccc5)c5ccccc45)ccc(c23)N1	DT40 TDP1 CPT inconclusive, KB-V1 MDR tox inconclusive, TDP1 cell noCPT 11.2µM (no result: HT1080 IDH1KD tx, HT1080-NT tox)
Cc1c(C(=O)N(Cc2ccc(N(C)C)cc2)CC2CCCO2)oc2ccccc12 (stereo not drawn)	DT40 TDP1 CPT 23µM, TDP1 cell noCPT 23µM
COc1ccc(CNC(=O)c2cc3c(C)nc4ccccc4c3o2)c(OC)c1	DT40 TDP1 CPT 16µM, KB-3-1 tox inconclusive, KB-V1 MDR tox 12µM, HT1080 IDH1KD tx inconclusive, TDP1 cell noCPT 13µM
COc1ccc(Sc2nc(-c3ccccn3)ncc2OC)cc1	DT40 TDP1 CPT 2.9µM, KB-V1 MDR tox inconclusive, HT1080 IDH1KD tx inconclusive, TDP1 cell noCPT 3.3µM, HT1080-NT tox inconclusive
O=[N+]([O-])c1cc([N+](=O)[O-])c2oc(-c3ccccc3)c(Br)c2c1O	DT40 TDP1 CPT inconclusive, KB-3-1 tox inconclusive, KB-V1 MDR tox inconclusive, HT1080 IDH1KD tx inconclusive, TDP1 cell noCPT 8.2µM, HT1080-NT tox inconclusive
CN(C(=O)COC(=O)/C=C/c1cccs1)c1c(N)n(Cc2ccccc2)c(=O)[nH]c1=O	none
COc1ccc([C@H]2CC(=O)C[C@@H](CCn3cc(-c4nccn4C)nn3)O2)cc1	KB-V1 MDR tox inconclusive
CC(C)(C)[C@H]1COC(=O)[C@@H](Cc2ccc(F)cc2)C/C=C\C[C@@H](CC(=O)N[C@@H](CO)Cc2ccccc2)C(=O)N1	DT40 TDP1 CPT inconclusive, TDP1 cell noCPT 18.4µM
CN[C@@H]1CC[C@H](c2ccc(Cl)c(Cl)c2)c2ccccc21	DT40 TDP1 CPT inconclusive, TDP1 cell noCPT inconclusive, HT1080-NT tox inconclusive (no result: HT1080 IDH1KD tx)
CCC(C)NS(=O)(=O)c1ccc(N2CCCCS2(=O)=O)cc1 (stereo not drawn)	DT40 TDP1 CPT inconclusive, TDP1 cell noCPT inconclusive (no result: HT1080 IDH1KD tx, HT1080-NT tox)
COc1ccc(CNC(=O)CSc2ncc(S(=O)(=O)c3ccc(C)c(Cl)c3)c(=O)[nH]2)cc1	none (no result: DT40 TDP1 CPT, HT1080 IDH1KD tx, TDP1 cell noCPT, HT1080-NT tox)
CC(C)NC(=O)Cc1csc2nc(-c3ccccc3)cn12	none (no result: HT1080 IDH1KD tx, HT1080-NT tox)
CCOC(=O)C1CCCN(C(=O)CNS(=O)(=O)c2ccc(Br)s2)C1 (stereo not drawn)	KB-V1 MDR tox 20.6µM
COc1ccc(N2CCN(C(=O)CCc3ccccc3OC)CC2)cc1	DT40 TDP1 CPT inconclusive, TDP1 cell noCPT inconclusive
CCCCCCOC(=O)/C=C/c1c(C)[nH]c(=O)[nH]c1=O	DT40 TDP1 CPT inconclusive, TDP1 cell noCPT 4.6µM
CC1Cc2ccccc2N1C(=S)Nc1ccc(S(N)(=O)=O)cc1 (stereo not drawn)	DT40 TDP1 CPT inconclusive, KB-3-1 tox inconclusive, KB-V1 MDR tox 18.4µM, TDP1 cell noCPT inconclusive
Cc1cc(N2CCCC2=O)cc(C)c1S(=O)(=O)Nc1c(C)nn(C)c1C	none
CCOc1cc(/C=C/c2cc(C(=O)O)c3ccccc3n2)ccc1O	none
CS(=O)(=O)N1CCN(C(=O)CCc2ccccc2)CC1	none
COC(=O)Nc1ccc(S(=O)(=O)N2CCN(C)CC2)cc1	none
NC(=S)N/N=C/c1ccccc1OCCSc1ccc(Cl)cc1	DT40 TDP1 CPT 13µM, KB-3-1 tox inconclusive, KB-V1 MDR tox inconclusive, HT1080 IDH1KD tx inconclusive, TDP1 cell noCPT 15µM, HT1080-NT tox inconclusive
C=CCN1C(=O)C(CC(=O)Nc2ccc(OCC)cc2)N(Cc2ccccn2)C1=S (stereo not drawn)	TDP1 cell noCPT inconclusive

Source: PubChem
